Measurements taken from PubChem BioAssay AID686934 (National Center for Advancing Translational Sciences (NCATS), 2013).
Inconclusive results are not listed. Activity calls are given as the source filed them. The call rests on the fitted dose curve; in most records, active means well fitted curve in the direction sought with a large enough effect; inconclusive means small, poorly fitted or top-dose-only effect, or another doubt; inactive means no such curve, though single readings can be large or run the other way.

Experiment: qHTS screen for small molecules that inhibit ELG1-dependent DNA repair: SAR in Cell-Based Luciferin Counter Assay
Conditions: cell-based luciferase counter-screen, luminescence; series mostly up to 45.7 µM
Excerpt: Cancer cells divide rapidly compared to normal cells in the body. During cell division, cancer cells need to duplicate their genome by DNA replication. The failure of genome duplication leads to cancer cells' death. Therefore, inhibitors of DNA replication could specifically kill cancer cells. Based on this concept, many chemotherapeutic agents were developed and have been used to treat cancer patients. However, there are a limited number of agents available in the clinical setting, and some of those that do exist have low efficacy and severe side effects. Therefore, if we can find the compounds that effectively block DNA replication either by directly damaging DNA or by inhibiting other cellular mechanisms, the options for cancer treatment will be broadened. With this in mind, we developed a quantitative high-throughput ELG1-luciferase reporter gene assay. Small molecules that specifically block ELG1 function in response to DNA damage can be identified by monitoring the suppression of luciferase activity. Since ELG1 defines a pathway for repairing DNA damage, agents blocking ELG1 function can be used to sensitize cancer cells to chemotherapeutic agents whose mechanism of action involves the induction of DNA damage. This assays is a counterscreen, that is more specifically, a cell-based luciferase assay following treatment with putative ELG1 antagonists to eliminate luciferase enhancers/inhibitors NIH Molecular Libraries Probe Production Network [MLPCN] NIH Chemical Genomics Center [NCGC] MLPCN Grant: R03 MH092164 Assay Provider: Kyungjae Myung, NHGRI, NIH
3 uL of substrate reagent will be pipetted into each well in 1536-well white, solid-bottom plates using a FRD dispenser, followed by addition of 23 nL of DMSO or compounds by pintool. After compound addition, 1 µL of luciferase will be added into the wells. The plates will be read in a ViewLux CCD-based plate reader.

Row | SMILES | outcome
1 | Oc1ccc(/C=C/c2c(F)cccc2F)c2cccnc12 | inactive
2 | N#Cc1ccc(-c2ccc(-c3nc4ccccc4c(=O)[nH]3)o2)cc1 | inactive
3 | O=C(COc1ccccc1Cl)Nc1ccc(-c2nc3ccccc3s2)cc1 | inactive
4 | Cc1nc(Nc2nc3ccccc3o2)nc2c1CCCC2 | inactive
5 | COc1ccc(C2CC(c3c(O)cc(C)oc3=O)=NCCS2)c(OC)c1 (stereo not drawn) | inactive
6 | CC(=O)Oc1ccc(-c2nc(-c3ccccc3)no2)cc1 | inactive
7 | COC(=O)Nc1nc2ccc(C(=O)c3cccs3)cc2[nH]1 | inactive
8 | COc1ccccc1/C=C/c1nc2ccccc2o1 | inactive
9 | O=C1/C(=C/c2ccc(O)c(O)c2)Oc2ccccc21 | inactive
10 | CSc1ncnc2c1ncn2C1OC(CO)C(O)C1O (stereo not drawn) | inactive
11 | O=S(=O)(c1c(F)cccc1F)N1CCN(S(=O)(=O)c2c(F)cccc2F)CC1 | inactive
12 | O=C(Cc1ccc(OCCCc2ccccc2)cc1)NO | inactive
13 | CN(C)N=Nc1ccc(/C=C2\C=Cc3ccccc32)cc1 | inactive
14 | CN(C)c1ccc(/C=C2\C=Cc3ccccc32)c(F)c1 | inactive
15 | O=c1[nH]c(-c2ccc(-c3cccc(Cl)c3)o2)nc2ccccc12 | inactive
16 | ICC[n+]1csc2ccccc21 | inactive
17 | Cc1csc(CNc2ncnc3ccc(-c4ccoc4)cc23)c1 | inactive
18 | COc1cccc2c1C(=O)/C(=C\c1ccc(N(C)C)cc1)C2 | inactive
